Only some compounds are listed: those with a hit (about 10% of all), similar ones and a draw of the others.
Luciferase inh: inhibitors of firefly (Photinus pyralis) luciferase. P08659. purified P. pyralis luciferase, luminescence, biochemical. Potency, µM (highest dose often 115 µM), actives largely listed as inhibitors. 76,000 compounds, 2.5% hits. AID 1347043; also: nearly all actives have a fitted effect of over 65% in size
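Inhibitors were tested against purified firefly luciferase in a biochemical, low-substrate format (both substrates at 10uM) and luminescence measured with a CCD imager.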
NIH3T3 tox: cytotoxic compounds in NIH 3T3 cells. NIH 3T3 viability, CellTiter-Glo ATP luminescence, 48-72 h. Potency, µM (titrated, usually from 96.7 µM), actives largely listed as inhibitors. 94,000 compounds, 4.3% hits; also: nearly all actives have a fitted effect of over 55% in size
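Cells were seeded at 400 per well, treated with pin-transferred compound, and kept 48 or 72 hr at 37 °C before CellTiter-Glo addition and luminescence imaging of cellular ATP.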
GPT2 inhibitor: inhibitors of human GPT2 alanine aminotransferase | 100,000 compounds, 0.25% hits | Recombinant GPT2, coupled pyruvate oxidase/HRP Amplex Red fluorescence | AID 1671188 | Potency, µM (doses to about 57.7 µM), hits mostly inhibitors; also: nearly all actives have a fitted effect of over 60% in size
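Inhibition is scored from Amplex Red fluorescence generated when pyruvate oxidase and HRP act on pyruvate released by GPT2. Reactions contain 10ng/uL enzyme, 250uM a-KG and 2mM L-alanine and run 30 min at room temperature.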
NPR1 antag: human Npr1 receptor antagonism. HEK293 hNpr1 GloSensor cGMP, ANP-stimulated luminescence. 76,000 compounds, 1.6% hits. Potency, µM (highest dose often 46.3 µM), hits mostly inhibitors. P16066; calls by dose curve; also: nearly all actives have a fitted effect of over 60% in size
Target sequence (P16066 whole entry, looked up): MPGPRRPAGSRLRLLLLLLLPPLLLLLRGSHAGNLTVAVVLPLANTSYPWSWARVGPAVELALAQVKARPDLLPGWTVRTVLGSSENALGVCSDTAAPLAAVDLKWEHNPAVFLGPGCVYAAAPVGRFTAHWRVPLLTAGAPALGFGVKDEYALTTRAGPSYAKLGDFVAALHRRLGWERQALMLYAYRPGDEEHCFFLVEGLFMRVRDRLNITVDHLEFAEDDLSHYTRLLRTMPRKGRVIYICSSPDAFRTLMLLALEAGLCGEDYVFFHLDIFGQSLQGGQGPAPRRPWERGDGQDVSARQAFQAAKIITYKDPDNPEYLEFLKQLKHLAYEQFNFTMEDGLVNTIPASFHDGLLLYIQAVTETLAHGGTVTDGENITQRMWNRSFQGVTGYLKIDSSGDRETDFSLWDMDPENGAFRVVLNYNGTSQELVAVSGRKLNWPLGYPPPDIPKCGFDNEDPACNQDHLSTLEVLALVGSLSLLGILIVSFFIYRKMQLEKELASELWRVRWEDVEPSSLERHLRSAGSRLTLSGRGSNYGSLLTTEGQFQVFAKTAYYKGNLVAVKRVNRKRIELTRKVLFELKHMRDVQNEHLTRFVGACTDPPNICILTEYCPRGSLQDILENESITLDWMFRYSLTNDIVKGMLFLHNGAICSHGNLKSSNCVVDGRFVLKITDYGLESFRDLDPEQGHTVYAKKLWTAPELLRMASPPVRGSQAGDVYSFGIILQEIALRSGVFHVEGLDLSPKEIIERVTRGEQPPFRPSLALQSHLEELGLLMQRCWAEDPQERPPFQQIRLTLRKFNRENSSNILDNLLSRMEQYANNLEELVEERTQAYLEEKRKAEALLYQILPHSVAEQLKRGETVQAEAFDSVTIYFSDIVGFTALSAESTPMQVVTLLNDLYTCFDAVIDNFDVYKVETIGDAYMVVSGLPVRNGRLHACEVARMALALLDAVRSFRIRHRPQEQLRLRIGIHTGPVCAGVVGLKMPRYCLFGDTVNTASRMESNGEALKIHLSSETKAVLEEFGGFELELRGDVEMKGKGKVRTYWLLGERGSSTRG
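Compound pre-incubated 30 min at room temperature on GloSensor-loaded HEK293 cells stably carrying hNpr1 and the pGS-40F cGMP biosensor. Stimulation uses hNppA at 0.1 nM final; luminescence is taken at baseline and 20 min post-agonist.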
HEK cytotox: kills HEK 293 cells; HEK 293 viability, ATP luminescence (CellTiter-Glo), 48-72 h; 94,000 compounds, 6.6% hits; Potency, µM (top dose mostly 115 µM), most hits filed as inhibitors; also: nearly all actives have a fitted effect of over 60% in size
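qHTS cytotoxicity; HEK 293, 250 cells/well; compound pinned; 48 or 72 hr, 37 degree Celsius, 5% CO2, 95% humidity; CellTiter-Glo, 10 min RT; luminescence (ATP).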
A number is an active result; - = inactive; ? = inconclusive; . = no result shown. Unless noted, calls follow the shape of the dose curve; as a rule, active = well fitted curve in the direction sought with a large enough effect; inconclusive = small, poorly fitted or top-dose-only effect, or another doubt; inactive = no such curve, though single readings can be large; an effect the other way counts as inactive or inconclusive.

SMILES	Luciferase inh	NIH3T3 tox	GPT2 inhibitor	NPR1 antag	HEK cytotox
O=C(c1nc2cccnc2n(Cc2ccccc2)c1=O)N1CCN(c2ncccn2)CC1	.	-	-	.	-
CCc1ccc(S(=O)(=O)c2nnn3c2nc(NCc2ccc(F)cc2)c2ccccc23)cc1	.	?	-	.	-
COc1ccccc1CC(=O)Nc1cnc(-c2cccc(Cl)c2)nc1	13µM	?	-	-	?
CN(C)c1ccc(-c2ccnc(N[C@H]3CO[C@H]4[C@@H]3OC[C@@H]4NC(=O)NCc3ccccc3)n2)cc1	?	22.4µM	-	-	31.6µM
O=C1CN(C(=O)c2csc3nc(-c4ccc(C(F)(F)F)cc4)cn23)CCCN1	7.9µM	?	-	?	45µM
CC(C)CNC(=O)c1nc2sccn2c1-c1cccc(C(F)(F)F)c1	.	-	-	.	-
Cc1ccccc1NC(=O)N1C[C@@H](F)C[C@H]1C(=O)N1CCc2ccccc2C1	-	-	-	-	-
Cn1ccc(Nc2nccc3c(=O)cc(-c4cn[nH]c4)oc23)n1	-	79µM	-	-	?
CNC(=O)CCn1ncc2cc(OCc3ccccc3-c3cccc(OC)c3F)ccc21	-	45µM	-	-	?
COCCNC(=O)C[C@@H]1C[C@@H](C(C)C)[C@H](CNS(=O)(=O)c2ccccc2)C=C1C	-	112µM	-	-	-
CC(C)COC(=O)N1C[C@@H](CO)[C@@H]2Oc3c(F)cccc3[C@@H]21	.	32µM	.	.	?
Cc1ccc(C)c(NC(=O)N2c3ccccc3CC2c2nc(C3CC3)no2)c1 (centres undefined)	-	?	-	-	-
CCC1=C(C(=O)OC)C(c2ccc(C)cc2C)N2C(CC(=O)N3CCCC3)=CSC2=N1 (centres undefined)	-	-	-	?	?
CCCCCC(=O)Nc1nc2c(s1)C[C@@H]1[C@](C)(CO)[C@H](O)CC[C@@]1(C)[C@@H]2CC(=O)N[C@H](C)c1ccccc1	-	?	-	-	40µM
COc1ccc(Cn2c3c(c(=O)n2Cc2ccccc2)CCN(C(=O)CCc2cccnc2)C3)cc1	-	6.3µM	-	-	-
CNC(=O)c1onc(-c2ccc(OC)cc2)c1[C@H](C)O	-	-	-	-	-
Cc1ccc(NC(=O)N2CCc3c(C(=O)NC(C)C)cccc32)cc1	0.316µM	?	-	0.562µM	?
COc1cccc(CC(=O)N2CCCN(c3cc(-c4ccccc4)[nH]n3)CC2)c1	-	?	?	-	35µM
Cn1ncc(N2CCC(NC(=O)c3ccc4c(c3)OCO4)CC2)cc1=O	-	-	-	-	-
COCCNC(=O)c1nc2sccn2c1-c1ccc(C(F)(F)F)cc1	.	?	-	.	-
CN(Cc1nccn1C)C(=O)c1csc2nc(-c3ccc(C(F)(F)F)cc3)cn12	39.8µM	?	-	-	39.8µM
O=C1N(C2CCCCC2)C[C@H]2CN(S(=O)(=O)c3ccc(F)cc3)CCN12	-	35µM	-	-	?
CNC(=O)c1cc(C2CC2)cc2onc(C3CCN(C(=O)Cc4ccccn4)CC3)c12	.	-	.	.	?
COc1ccc(Nc2ccnc(N3CCN(C(=O)c4ccc(C(F)(F)F)cc4)CC3)n2)cc1	.	?	-	.	35µM
Fc1ccccc1Nc1ccnc(N2CC3CCC(C2)N3CC(F)(F)F)n1	.	?	-	.	?
SMILES	Luciferase inh	NIH3T3 tox	GPT2 inhibitor	NPR1 antag	HEK cytotox
COCCCNC(=O)c1ccc(Cn2ccn3nc4c(c3c2=O)CCCC4)cc1	-	?	-	-	?
CSc1ccc(NC(=O)Nc2cccc(-c3ccc(N4CCOCC4)nn3)c2)cc1	0.56µM	?	-	11µM	?
COc1ccccc1CC(=O)N1CCCc2ncc(C(=O)N3CCCC[C@@H]3Cc3ccccc3)cc21	-	-	-	-	?
O=[S+]([O-])(c1cccs1)N1CCc2nc(C3CC3)nc(-c3ccc(Cl)cc3)c2CC1	-	-	?	-	-
CC1=C[C@@H](CNC(=O)NC2CCCCC2)[C@H](C(C)C)C[C@H]1Cc1nc2c(C)cccc2[nH]1	-	-	-	-	-
c1ccc(-c2nc3c(c(NCC4OCCc5ccccc54)n2)CCNC3)nc1 (centres undefined)	?	40µM	-	-	?

Compound activity from PubChem.
